Test results from the supplement of paper PMC8728848.
The entries come from a sample that favours the strongest signals as a whole.

Legend:
Assay in all cases: glycan array binding signal (z-score within array); higher = stronger binding
Details in all cases: glycan notation: IUPAC condensed, linker removed
[1] = target: Fuc(a1-2)Gal
Outline: (§1)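 Glycan array binding is given as a within-array Z-score, which can be read as non-binding when negative. The arrays, 3228 of them, came from the Consortium for Functional Glycomics database and were retained only where the protein sequence was available. Z-scores were averaged across arrays of the same protein sequence at different concentrations or buffers and across linkers.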

[2] = target: Fuc(a1-2)Gal(b1-3)GalNAc(a1-3)[Fuc(a1-2)]Gal(b1-4)GlcNAc
Outline: as §1

[3] = target: Fuc(a1-2)Gal(b1-3)GlcNAc(b1-3)[Neu5Ac(a2-6)Gal(b1-4)GlcNAc(b1-6)]Gal(b1-4)Glc
Outline: as §1

[4] = target: Fuc(a1-2)Gal(b1-4)GlcNAc(b1-2)Man(a1-3)[Fuc(a1-2)Gal(b1-4)GlcNAc(b1-2)Man(a1-6)]Man(b1-4)GlcNAc(b1-4)GlcNAc
Outline: as §1

[5] = target: Fuc(a1-2)Gal(b1-4)GlcNAc(b1-3)[Fuc(a1-3)[Gal(b1-4)]GlcNAc(b1-6)]Gal(b1-4)Glc
Outline: as §1

[6] = target: Fuc(a1-2)Gal(b1-4)GlcNAc(b1-6)GalNAc
Outline: as §1

[7] = target: Fuc(a1-2)[Gal(a1-3)]Gal(b1-4)GlcNAc(b1-6)GalNAc
Outline: as §1

[8] = target: Fuc(a1-2)[GalNAc(a1-3)]Gal(b1-3)GalNAc(b1-3)Gal(a1-4)Gal(b1-4)Glc
Outline: as §1

[9] = target: Fuc(a1-2)[GalNAc(a1-3)]Gal(b1-3)GlcNAc(b1-2)Man(a1-3)[Fuc(a1-2)[GalNAc(a1-3)]Gal(b1-3)GlcNAc(b1-2)Man(a1-6)]Man(b1-4)GlcNAc(b1-4)[Fuc(a1-6)]GlcNAc
Outline: as §1

[10] = target: Fuc(a1-2)[GalNAc(a1-3)]Gal(b1-4)GlcNAc(b1-2)Man
Outline: as §1

[11] = target: Fuc(a1-3)[Gal(b1-4)]GlcNAc(b1-3)Gal(b1-4)[Fuc(a1-3)]GlcNAc
Outline: as §1

[12] = target: Fuc(a1-3)[Gal(b1-4)]GlcNAc(b1-3)GalNAc
Outline: as §1

[13] = target: Fuc(a1-3)[Gal(b1-4)]GlcNAc(b1-6)[Gal(b1-3)GlcNAc(b1-3)]Gal(b1-4)Glc
Outline: as §1

[14] = target: Gal(a1-3)Gal(b1-3)GlcNAc(b1-6)GalNAc
Outline: as §1

[15] = target: Gal(a1-3)[Gal(a1-4)]Gal(b1-4)GlcNAc
Outline: as §1

[16] = target: Gal(a1-6)Glc
Outline: as §1

[17] = target: Gal(b1-3)GalNAc(b1-3)Gal
Outline: as §1

[18] = target: Gal(b1-3)GlcNAc(b1-2)Man(a1-3)[Gal(b1-3)GlcNAc(b1-2)Man(a1-6)]Man(b1-4)GlcNAc(b1-4)[Fuc(a1-6)]GlcNAc
Outline: as §1

[19] = target: Gal(b1-3)GlcNAc(b1-3)Gal(b1-4)GlcNAc(b1-6)[Gal(b1-3)GlcNAc(b1-3)]Gal(b1-4)Glc
Outline: as §1

[20] = target: Gal(b1-4)GlcNAc
Outline: as §1

[21] = target: Gal(b1-4)GlcNAc(a1-6)Gal(b1-4)GlcNAc
Outline: as §1

[22] = target: Gal(b1-4)GlcNAc(b1-2)Man(a1-3)[GlcNAc(b1-2)Man(a1-6)]Man(b1-4)GlcNAc(b1-4)GlcNAc
Outline: as §1

[23] = target: Gal(b1-4)GlcNAc(b1-3)[Fuc(a1-3)GlcNAc(b1-6)]Gal(b1-4)Glc
Outline: as §1

[24] = target: Gal(b1-4)GlcNAc(b1-6)Gal(b1-4)GlcNAc
Outline: as §1

[25] = target: Gal3S(b1-4)[Fuc(a1-3)]Glc6S
Outline: as §1

[26] = target: Gal3S(b1-4)[Fuc(a1-3)]GlcNAc
Outline: as §1

[27] = target: Gal6P(b1-4)GlcNAc
Outline: as §1

B1: AT1G77380(17) (Arabidopsis thaliana), Q39134 (protein)
chain: MVQNHQTVLAVDMPQTGGSKYLDDDGKNKRTGSVWTASAHIITAVIGSGVLSLAWATAQLGWLAGPVVMLLFSAVTYFTSSLLAACYRSGDPISGKRNYTYMDAVRSNLGGVKVTLCGIVQYLNIFGVAIGYTIASAISMMAIKRSNCFHKSGGKDPCHMNSNPYMIAFGLVQILFSQIPDFDQLWWLSILAAVMSFTYSSAGLALGIAQVVVNGKVKGSLTGISIGAVTETQKIWRTFQALGDIAFAYSYSIILIEIQDTVKSPPSEEKTMKKATLVSVSVTTMFYMLCGCMGYAAFGDLSPGNLLTGFGFYNPYWLLDIANAAIVIHLIGAYQVYCQPLFAFIEKQASIQFPDSEFIAKDIKIPIPGFKPLRLNVFRLIWRTVFVIITTVISMLLPFFNDVVGLLGALGFWPLTVYFPVEMYIAQKKIPRWSTRWVCLQVFSLGCLVVSIAAAAGSIAGVLLDLKSYKPFRSEY
[1]
  glycan array binding signal (z-score): 2.99
[2]
  glycan array binding signal (z-score): 2.89
[3]
  glycan array binding signal (z-score): -0.856
[4]
  glycan array binding signal (z-score): -0.43
[5]
  glycan array binding signal (z-score): 2.76
[6]
  glycan array binding signal (z-score): -0.513
[7]
  glycan array binding signal (z-score): -0.886
[8]
  glycan array binding signal (z-score): 4.03
[9]
  glycan array binding signal (z-score): -0.716
[10]
  glycan array binding signal (z-score): 1.32
[11]
  glycan array binding signal (z-score): -0.28
[12]
  glycan array binding signal (z-score): 0.285
[13]
  glycan array binding signal (z-score): 2.75
[14]
  glycan array binding signal (z-score): -0.733
[15]
  glycan array binding signal (z-score): 3.09
[16]
  glycan array binding signal (z-score): -0.766
[17]
  glycan array binding signal (z-score): -0.955
[18]
  glycan array binding signal (z-score): 3.2
[19]
  glycan array binding signal (z-score): 1.9
[20]
  glycan array binding signal (z-score): -0.639
[21]
  glycan array binding signal (z-score): 2.75
[22]
  glycan array binding signal (z-score): -0.757
[23]
  glycan array binding signal (z-score): 0.166
[24]
  glycan array binding signal (z-score): -0.725
[25]
  glycan array binding signal (z-score): 0.338
[26]
  glycan array binding signal (z-score): -0.327
[27]
  glycan array binding signal (z-score): -0.442
